Laboratory results: PubChem BioAssay (NCI)
The panel holds about 83,000 compounds, 20% with a hit somewhere; the sample as a whole holds those more often.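 Single-dose data. Exposure time 48 hours. Values below 10 considered active.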

What was measured:
Experiment in all cases: NCI-60 one-dose screen, 48 h (100 = growth as untreated, 0 = no growth, -100 = all killed)
[1] = tested on: HCT-15 colon; details: 10 µM unless noted
[2] = tested on: HT29 colon; details: 10 µM unless noted
[3] = tested on: SNB-75 CNS; details: 10 µM unless noted
[4] = tested on: SNB-19 CNS; details: 10 µM unless noted
[5] = tested on: U251 CNS; details: 10 µM unless noted
[6] = tested on: PC-3 prostate; details: 10 µM unless noted
[7] = tested on: SK-MEL-5 melanoma; details: 10 µM unless noted
[8] = tested on: UACC-62 melanoma; details: 10 µM unless noted
[9] = tested on: LOX IMVI melanoma; details: 10 µM
[10] = tested on: SK-MEL-28 melanoma; details: 10 µM unless noted

Measured: growth

Cc1ccc(C(C)C)c(OCC(=O)O)c1
inactive: [1] 101% | [2] 109% | [3] 99.3% | [4] 104% | [5] 96.1% | [6] 98.7% | [7] 100% | [8] 100% | [9] 102% | [10] 106%

OC(CBr)CCBr (centres undefined)
inactive: [1] 97.8% | [2] 105% | [3] 73.9% | [4] 97% | [5] 93.3% | [6] 87.5% | [7] 101% | [8] 95.1% | [9] 96.1% | [10] 107%

O=C(O)CSCC(=O)Nc1cc(C(F)(F)F)ccc1Cl
inactive: [1] 103% | [2] 104% | [3] 125% | [4] 106% | [5] 106% | [6] 102% | [7] 102% | [8] 99.6% | [10] 114%
